Measurements taken from PubChem BioAssay (EPA / NIEHS).
Where “and” joins values, the source holds several entries; their conditions need not be identical. Equal entries are not always repeated. Some structures have more than one record in an assay (separate samples or runs), and their calls can disagree. Calls of active or inactive are those of the source. The calls were made as follows: active = hit-call score of the fitted dose curve at least 0.9, where 1 is the maximum; inactive = score below 0.9.

Columns and labels:
[1] = read-out: Vascular cell adhesion molecule 1 (VCAM1), VCAM1 (gene 7412); test: BSK_BF4T_VCAM1: BioMAP Diversity Plus: BF4T Assay for Vascular cell adhesion molecule 1 (VCAM1) Biomarker Activity (AID 2284249); conditions: primary human bronchial epithelial cells with fibroblasts
Method in brief: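 Cell-surface VCAM-1 quantified by ELISA after 24 h chemical exposure of human bronchial epithelial/dermal fibroblast co-cultures, with SRB staining in parallel wells for cytotoxicity; DMSO baseline, positive-direction fitting.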

[2] = read-out: Collagen I, COL1A1 (gene 1277); test: BSK_hDFCGF_CollagenI: BioMAP Diversity Plus: hDFCGF Assay for Collagen I Biomarker Activity (AID 2284250); conditions: primary human foreskin fibroblasts
Method in brief: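 Collagen I ELISA, primary human foreskin fibroblasts, 24 h chemical exposure, DMSO = negative control/baseline, positive fitting direction.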

[3] = read-out: Interferon-inducible T-cell alpha chemoattractant (ITAC), CXCL11 (gene 6373); test: BSK_hDFCGF_ITAC: BioMAP Diversity Plus: hDFCGF Assay for Interferon-inducible T-cell alpha chemoattractant (ITAC) Biomarker Activity (AID 2284251); conditions: primary human foreskin fibroblasts
Method in brief: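 Chemical dosing of primary human foreskin fibroblast cultures preceded ELISA measurement of I-TAC at 24 h. Response was analysed in the positive direction using DMSO as baseline, while parallel SRB staining measured cytotoxicity.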

[4] = read-out: Plasminogen activator inhibitor-1 (PAI1), SERPINE1 (gene 5054); test: BSK_KF3CT_PAI1: BioMAP Diversity Plus: KF3CT Assay for Plasminogen activator inhibitor-1 (PAI1) Biomarker Activity (AID 2284252); conditions: primary human keratinocytes with fibroblasts
Method in brief: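 Cells (human keratinocytes co-cultured with foreskin fibroblasts) are exposed to test chemical for 24 h. PAI-1 is then measured by ELISA and analysed for signal gain against DMSO.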

[5] = read-out: Monocyte Chemoattractant Protein-1 (MCP1), CCL2 (gene 6347); test: BSK_IMphg_MCP1: BioMAP Diversity Plus: IMphg Assay for Monocyte Chemoattractant Protein-1 (MCP1) Biomarker Activity (AID 2284253); conditions: primary human endothelial cells with macrophages
Method in brief: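 ELISA readout of MCP-1 at 24 hours in IMphg co-cultures of venular endothelial cells and macrophages, normalised to DMSO; parallel cultures stained with sulforhodamine B for overt cytotoxicity.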

[6] = read-out: Interleukin-8 (IL8), CXCL8 (gene 3576); test: BSK_KF3CT_IL8: BioMAP Diversity Plus: KF3CT Assay for Interleukin-8 (IL8) Biomarker Activity (AID 2284254); conditions: primary human keratinocytes with fibroblasts
Method in brief: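 IL-8 read-out: ELISA, 24 h post-dose, human skin primary co-culture (keratinocytes + foreskin fibroblasts). DMSO = baseline; positive-direction fit.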

[7] = read-out: Macrophage Inflammatory Protein-1 Alpha (MIP1a), CCL3 (gene 6348); test: BSK_IMphg_MIP1a: BioMAP Diversity Plus: IMphg Assay for Macrophage Inflammatory Protein-1 Alpha (MIP1a) Biomarker Activity (AID 2284255); conditions: primary human endothelial cells with macrophages
Method in brief: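 MIP-1a protein levels were quantified by ELISA after 24 h treatment of human endothelial cell–macrophage co-cultures, compared with DMSO. Parallel cultures were fixed with TCA and stained with 0.1% SRB to gauge overt cytotoxicity.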

[8] = read-out: Plasminogen activator inhibitor-1 (PAI1), SERPINE1 (gene 5054); test: BSK_MyoF_PAI1: BioMAP Diversity Plus: MyoF Assay for Plasminogen activator inhibitor-1 (PAI1) Biomarker Activity (AID 2284256); conditions: primary human lung fibroblasts
Method in brief: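 MyoF lung fibroblasts, human primary; compound 24 h; PAI-1 ELISA; positive-direction fit vs DMSO baseline; parallel SRB total-protein staining for cytotoxicity.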

[9] = read-out: CD69, CD69 (gene 969); test: BSK_IMphg_CD69: BioMAP Diversity Plus: IMphg Assay for CD69 Biomarker Activity (AID 2284257); conditions: primary human endothelial cells with macrophages
Method in brief: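 Readout is ELISA for CD69 in primary human venular endothelial cell/macrophage co-culture, taken at 24 h post-dosing. SRB staining of parallel cultures gauged overt cytotoxicity; signal increase versus DMSO defined activity.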

[10] = read-out: Eotaxin 3, CCL26 (gene 10344); test: BSK_BF4T_Eotaxin3: BioMAP Diversity Plus: BF4T Assay for Eotaxin 3 Biomarker Activity (AID 2284258); conditions: primary human bronchial epithelial cells with fibroblasts
Method in brief: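 ELISA measurement of Eotaxin-3 after 24 h chemical exposure in a bronchial epithelial/dermal fibroblast co-culture, with DMSO as baseline. Parallel SRB staining (0.1% SRB after 10% TCA fixation, 560 nm) flagged overt cytotoxicity.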

[11] = read-out: Monocyte Chemoattractant Protein-1 (MCP1), CCL2 (gene 6347); test: BSK_BF4T_MCP1: BioMAP Diversity Plus: BF4T Assay for Monocyte Chemoattractant Protein-1 (MCP1) Biomarker Activity (AID 2284259); conditions: primary human bronchial epithelial cells with fibroblasts
Method in brief: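 MCP-1 ELISA readout taken 24 h after dosing in the BF4T system (bronchial epithelial cells plus dermal fibroblasts). Parallel SRB total-protein staining flagged cytotoxicity; DMSO served as baseline, positive fitting direction.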

[12] = read-out: Intercellular Adhesion Molecule 1 (ICAM1), ICAM1 (gene 3383); test: BSK_BF4T_ICAM1: BioMAP Diversity Plus: BF4T Assay for Intercellular Adhesion Molecule 1 (ICAM1) Biomarker Activity (AID 2284260); conditions: primary human bronchial epithelial cells with fibroblasts
Method in brief: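 ICAM-1 levels measured by ELISA after 24 h chemical treatment of bronchial epithelial cell/dermal fibroblast co-cultures, read against DMSO baseline. Overt cytotoxicity checked in parallel cultures by sulforhodamine B staining.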

[13] = read-out: Interleukin-8 (IL8), CXCL8 (gene 3576); test: BSK_MyoF_IL8: BioMAP Diversity Plus: MyoF Assay for Interleukin-8 (IL8) Biomarker Activity (AID 2284261); conditions: primary human lung fibroblasts
Method in brief: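 Lung fibroblasts (human primary) → chemical exposure → 24 h → IL-8 measured by ELISA. Signal increase scored versus DMSO control.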

[14] = read-out: CD90, THY1 (gene 7070); test: BSK_BF4T_CD90: BioMAP Diversity Plus: BF4T Assay for CD90 Biomarker Activity (AID 2284262); conditions: primary human bronchial epithelial cells with fibroblasts
Method in brief: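 CD90 levels by ELISA after 24 h treatment of human bronchial epithelial cell/dermal fibroblast cultures, analysed versus DMSO. Overt cytotoxicity checked in parallel cultures by sulforhodamine B staining.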

[15] = read-out: Interleukin-8 (IL8), CXCL8 (gene 3576); test: BSK_BF4T_IL8: BioMAP Diversity Plus: BF4T Assay for Interleukin-8 (IL8) Biomarker Activity (AID 2284263); conditions: primary human bronchial epithelial cells with fibroblasts
Method in brief: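 Human bronchial epithelial cells with dermal fibroblasts co-culture; IL-8 measured by ELISA 24 hours after dosing, fitted vs DMSO. Cytotoxicity tracked in parallel cultures by SRB total-protein staining.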

[16] = read-out: Interleukin-1 alpha (IL1a), IL1A (gene 3552); test: BSK_BF4T_IL1a: BioMAP Diversity Plus: BF4T Assay for Interleukin-1 alpha (IL1a) Biomarker Activity (AID 2284264); conditions: primary human bronchial epithelial cells with fibroblasts
Method in brief: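 ELISA read-out of IL-1α from bronchial epithelial cell/dermal fibroblast co-cultures 24 h after compound addition. Increases scored against DMSO negative control. Cytotoxicity monitored by sulforhodamine B staining of parallel cultures.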

[17] = read-out: Decorin, DCN (gene 1634); test: BSK_MyoF_Decorin: BioMAP Diversity Plus: MyoF Assay for Decorin Biomarker Activity (AID 2284265); conditions: primary human lung fibroblasts
Method in brief: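 ELISA readout of decorin, 24 h post-dosing; primary human lung fibroblast (MyoF) culture; gain-of-signal fit vs DMSO baseline.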

[18] = read-out: KRT18 (gene 3875); test: BSK_BF4T_Keratin818: BioMAP Diversity Plus: BF4T Assay for Keratin 818 Biomarker Activity (AID 2284266); conditions: primary human bronchial epithelial cells with fibroblasts
Method in brief: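 Keratin 8/18 levels quantified by ELISA after 24 h chemical treatment of bronchial epithelial cell/dermal fibroblast co-cultures, fitted in positive direction relative to DMSO. Parallel SRB staining tracks overt cytotoxicity.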

[19] = BSK_MyoF_SRB: Viability Assessment in the BioMAP Diversity Plus: MyoF Assay (AID 2284267); conditions: primary human lung fibroblasts;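 also: total protein by SRB absorbance in parallel cultures as cytotoxicity measure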
Method in brief: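 Confluent human lung fibroblasts were exposed to test chemicals for 24 h. Parallel wells were then fixed in 10% TCA, stained with 0.1% sulforhodamine B and measured at 560 nm. DMSO served as baseline for curve fitting.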

[20] = read-out: Matrix Metallopeptidase 1 (MMP1), MMP1 (gene 4312); test: BSK_MyoF_MMP1: BioMAP Diversity Plus: MyoF Assay for Matrix Metallopeptidase 1 (MMP1) Biomarker Activity (AID 2284268); conditions: primary human lung fibroblasts
Method in brief: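 Cells: human lung fibroblasts. Exposure: 24 h chemical dosing. Detection: ELISA for MMP1. Analysis: upward fitting against DMSO negative control.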

Measured: AC50

O=C(O)C(F)(F)C(F)(F)C(F)(F)C(F)(F)C(F)(F)C(F)(F)C(F)(F)F
active: [11] 50.1 µM
inactive: [1] | [2] | [3] | [4] | [5] | [6] | [7] | [8] | [9] | [10] | [11] | [12] | [13] | [14] | [15] | [16] | [17] | [18] | [19] | [20]

ClC1C(Cl)C(Cl)C(Cl)C(Cl)C1Cl (configuration not stated)
active: [8] 0.295 µM | [19] 18.6 µM and 726 nM | [20] 8.25 µM and 6.92 µM and 292 nM
inactive: [8] | [13] | [17] | [19]

O=S(=O)(O)C(F)(F)C(F)(F)C(F)(F)C(F)(F)C(F)(F)C(F)(F)C(F)(F)C(F)(F)F
active: [3] 30 µM and 38.1 µM | [4] 24.4 µM [middle of 4 runs] | [9] 30 µM | [10] 17.2 µM and 1.82 µM | [11] 44.6 µM
inactive: [1] | [2] | [3] | [5] | [6] | [7] | [8] | [9] | [10] | [11] | [12] | [13] | [14] | [15] | [16] | [17] | [18] | [19] | [20]
